Assay results from the supplement of paper PMC4723716.
± gives the uncertainty stated by the source. Whole data set: some 9,900 compounds, median “viability index relative to DMSO control” near 1, cut for the lowest 2% near 0.85. What follows is part of a selection rich in the lowest values, with near analogues and random picks from the rest.

Tested on: Plasmodium falciparum NF54 stage V gametocytes
Assay: viability index relative to DMSO control (fraction); higher = less gametocyte killing
Conditions: 2.5 µM, library set: Broad Institute DOS, incubation time: 72 h
Procedure, shortened: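 Gametocytes (P. falciparum NF54, stage V) were treated with compound at 2.5 µM for 72 hr at 37°C in low oxygen, in serum-free medium at 0.75% gametocytemia and 1.25% hematocrit. Counts of 20–70 µm2 red particles, taken from one field per well after MitoTracker Red CMXRos with saponin, were divided by the plate mean of solvent-only wells. This ratio is the viability index.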

Cc1noc(C)c1NC(=O)N(C)C[C@H]1Oc2ccc(NC(=O)Cc3cn(C)c4ccccc34)cc2CC(=O)N([C@H](C)CO)C[C@@H]1C
viability index: 1.04 ± 0.045

COc1ccc2c3c([nH]c2c1)[C@H](CO)N(Cc1ccncc1)C[C@]31CN(C1)C(=O)CN(C)C
viability index: 1.04 ± 0.071

C[C@H](CO)N1C[C@H](C)[C@@H](CN(C)C)OCc2ccccc2-c2c(n(C)c3ccccc23)C1=O
viability index: 1.04 ± 0.08

C[C@@H]1CCCCO[C@@H](CN(C)CC2CCCCC2)[C@H](C)CN([C@@H](C)CO)C(=O)c2cc(NS(C)(=O)=O)ccc2O1
viability index: 1.08 ± 0.061

CO[C@H](CN(C)C(=O)c1cnccn1)[C@H](C)CN([C@H](C)CO)S(=O)(=O)c1ccccc1
viability index: 0.948 ± 0.067

O=C(C[C@H]1CC[C@@H]2[C@H](COC[C@@H](O)CN2S(=O)(=O)c2ccc(F)cc2)O1)NCCN1CCCCC1
viability index: 1.113 ± 0.0099

N#C[C@H]1[C@H](c2ccccc2C2=CCCCC2)[C@H](CO)N1S(=O)(=O)c1ccccc1
viability index: 1.14 ± 0.019

C[C@H](CO)N1C[C@H](C)[C@H](CN(C)Cc2ccc(-c3ccccc3)cc2)Oc2c(NS(C)(=O)=O)cccc2C1=O
viability index: 0.827 ± 0.011

Cc1noc(C)c1S(=O)(=O)Nc1ccc2c(c1)CC(=O)N([C@H](C)CO)C[C@H](C)[C@H](CN(C)Cc1ccc(Oc3ccccc3)cc1)O2
viability index: 0.981 ± 0.01

COc1ccc(S(=O)(=O)N(C)C[C@@H]2OCCCC[C@H](C)Oc3ccc(NC(=O)Cc4ccccc4)cc3C(=O)N([C@@H](C)CO)C[C@H]2C)cc1
viability index: 0.911 ± 0.17

C[C@H]1CN([C@@H](C)CO)C(=O)c2cccc(NC(=O)C3CCOCC3)c2O[C@@H]1CN(C)C(=O)Nc1cccc2ccccc12
viability index: 1.03 ± 0.11

CC(C)NC(=O)Nc1cccc2c1O[C@H](CN(C)C(=O)Nc1ccccc1)[C@@H](C)CN([C@@H](C)CO)C2=O
viability index: 1.09 ± 0.07

CCC(=O)N1C[C@]2(CCN(CC2)C(=O)Nc2ccccc2F)c2c([nH]c3cc(OC)ccc23)[C@@H]1CO
viability index: 0.642 ± 0.081

CN(C)C(=O)c1cccc(-c2ccc3c(c2)[C@@H]2[C@@H](CCN2C(=O)Cc2ccccc2)[C@H](CO)N3)c1
viability index: 0.991 ± 0.022

C[C@H](CO)N1C[C@H](C)[C@@H](CN(C)C(=O)Nc2cccc(Cl)c2Cl)OCc2ccccc2-c2ccccc2C1=O
viability index: 0.845 ± 0.043

CN(C)C(=O)c1cccc(-c2ccc3c(c2)[C@H]2[C@H](CCN2C(=O)Cc2ccccc2)[C@@H](CO)N3)c1
viability index: 0.899 ± 0.042

C/C=C/c1ccc2n(c1=O)C[C@@H]1[C@@H](CO)[C@H](C(=O)NCC)N(Cc3cccc(F)c3)[C@H]21.C/C=C\c1ccc2n(c1=O)C[C@@H]1[C@@H](CO)[C@H](C(=O)NCC)N(Cc3cccc(F)c3)[C@H]21
viability index: 0.99 ± 0.091

COc1ccc2c3c([C@@H](CO)NC[C@]33CCN(Cc4ccncc4)CC3)n(C)c2c1
viability index: 1.01 ± 0.045

O=C(c1ccc2c(c1)OCO2)N1C[C@@H]2N[C@H](C1)[C@@H]2c1ccc(-c2cncnc2)cc1
viability index: 1.08 ± 0.035

COc1cccc(-c2ccc3n(c2=O)C[C@@H]2[C@@H](CO)[C@H](C(=O)N(C)C)[C@H]3N2C(=O)c2ccccn2)c1
viability index: 1.04 ± 0.017

CCC(=O)N1CC(=O)N2[C@H](CO)[C@H](c3ccc(C#CCC(C)C)cc3)[C@H]2C1
viability index: 0.956 ± 0.046

N#C[C@H]1[C@@H](c2ccccc2-c2cccc(F)c2)[C@H](CO)N1S(=O)(=O)c1cccc(F)c1
viability index: 1.17 ± 0.1

Cc1noc(C)c1C(=O)N(C)C[C@H]1OCc2ccccc2-c2ccccc2C(=O)N([C@@H](C)CO)C[C@@H]1C
viability index: 1.01 ± 0.065

Cc1ccc(S(=O)(=O)Nc2cccc3c2O[C@@H](CN(C)C(=O)Nc2ccc(C(F)(F)F)cc2)[C@@H](C)CN([C@H](C)CO)C3=O)cc1
viability index: 1.08 ± 0.061

COc1ccc(S(=O)(=O)Nc2ccc3c(c2)C(=O)N([C@@H](C)CO)C[C@@H](C)[C@@H](CN(C)S(=O)(=O)c2ccc(Cl)cc2)OCCCC[C@@H](C)O3)cc1
viability index: 0.77 ± 0.046

N#C[C@H]1[C@@H](c2ccccc2-c2ccc(F)cc2)[C@@H](CO)N1C(=O)Cc1cccnc1
viability index: 1.15 ± 0.046

COc1ccc(CNC(=O)c2cc3c(c(-c4cccc(-c5ccc(C#N)cc5)c4)n2)[C@H](CCO)N([S@@](=O)C(C)(C)C)C3)cc1
viability index: 0.977 ± 0.085

Cc1ccc(S(=O)(=O)N(C)C[C@H]2Oc3cc(C#CC4CCCC4)ccc3S(=O)(=O)N([C@@H](C)CO)C[C@H]2C)cc1
viability index: 0.713 ± 0.03

C[C@H](CO)N1C[C@H](C)[C@H](CN(C)C(=O)Nc2cccc(C(F)(F)F)c2)OCc2cn(nn2)CCCC1=O
viability index: 1.01 ± 0.036

CN(C)C(=O)c1cccc(-c2ccc3c(c2)[C@@H]2[C@@H](CCN2C(=O)Cc2ccccc2)[C@@H](CO)N3)c1
viability index: 1.04 ± 0.025

CCCNC(=O)Nc1ccc2c(c1)OC[C@@H](C)N(C(=O)C1CCOCC1)C[C@H](C)[C@H](OC)CN(C)C2=O
viability index: 0.996 ± 0.052
